From PubChem BioAssay AID504339 (National Center for Advancing Translational Sciences (NCATS), 2011)
Where “and” joins values, the source holds several entries; their conditions need not be identical. Equal values may be shown once. Among all 390,000 compounds or so, about 17,000 (4.4%) were called active. Roughly 8% stayed inconclusive and do not appear here. Calls follow the shape of the dose curve; as a rule, active = well fitted inhibition curve with a large enough effect; inconclusive = small, poorly fitted or top-dose-only effect; inactive = no such curve, though single readings can be large or run the other way. This excerpt belongs to a sample that is enriched for actives.

biological target: Lysine-specific demethylase 4A (Homo sapiens) (UniProt O75164); assay: qHTS Assay for Inhibitors of JMJD2A-Tudor Domain; details: AlphaScreen JMJD2A-Tudor / H3K4me3 peptide binding; series mostly up to 114 µM; activity change, negative = inhibition: at the top concentration; also: nearly all actives have a fitted effect of over 50% in size
% is scaled to controls: 0 for no effect and ±100 for the full control effect; potency is read from the fitted curve at half-maximal effect.

Lysine-specific demethylase 4A (Homo sapiens), sequence (O75164 whole entry, looked up, the tested form may be a part): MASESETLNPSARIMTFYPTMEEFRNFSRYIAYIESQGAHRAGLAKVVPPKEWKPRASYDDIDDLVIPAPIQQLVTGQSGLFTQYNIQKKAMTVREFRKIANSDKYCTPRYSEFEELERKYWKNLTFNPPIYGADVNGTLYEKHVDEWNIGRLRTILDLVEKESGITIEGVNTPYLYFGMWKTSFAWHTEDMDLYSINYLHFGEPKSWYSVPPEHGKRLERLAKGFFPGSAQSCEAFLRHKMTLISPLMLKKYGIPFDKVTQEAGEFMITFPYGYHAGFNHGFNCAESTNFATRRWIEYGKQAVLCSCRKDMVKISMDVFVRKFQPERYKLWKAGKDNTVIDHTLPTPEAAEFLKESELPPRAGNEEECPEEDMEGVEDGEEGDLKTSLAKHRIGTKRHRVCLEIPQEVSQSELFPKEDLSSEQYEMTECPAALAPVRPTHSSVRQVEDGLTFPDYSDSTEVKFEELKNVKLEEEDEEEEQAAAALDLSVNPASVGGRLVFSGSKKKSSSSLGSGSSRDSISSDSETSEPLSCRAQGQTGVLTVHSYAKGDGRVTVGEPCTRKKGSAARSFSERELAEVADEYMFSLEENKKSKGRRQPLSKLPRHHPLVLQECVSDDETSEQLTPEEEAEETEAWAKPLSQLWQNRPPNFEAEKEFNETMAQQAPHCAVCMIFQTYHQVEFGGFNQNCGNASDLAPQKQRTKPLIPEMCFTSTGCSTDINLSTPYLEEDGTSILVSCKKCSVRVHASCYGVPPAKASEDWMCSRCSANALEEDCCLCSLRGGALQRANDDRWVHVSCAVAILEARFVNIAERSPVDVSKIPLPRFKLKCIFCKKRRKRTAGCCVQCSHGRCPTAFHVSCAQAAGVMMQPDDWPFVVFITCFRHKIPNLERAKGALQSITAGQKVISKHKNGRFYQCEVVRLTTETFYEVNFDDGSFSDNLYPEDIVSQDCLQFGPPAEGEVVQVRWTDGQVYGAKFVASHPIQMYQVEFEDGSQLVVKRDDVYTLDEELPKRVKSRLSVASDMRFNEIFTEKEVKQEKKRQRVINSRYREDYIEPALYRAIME

| SMILES | activity change, negative = inhibition | Potency |
| --- | --- | --- |
| CC(C)c1ccc(Cc2nnc(NCCCO)[nH]c2=O)cc1 | -11.2% (inactive) |  |
| COc1ccc(Cn2c(=O)n(-c3ccccc3C)c(=O)c3c4c(sc32)CN(C(C)=O)CC4)cc1 | -19.6% (inactive) |  |
| CC(=O)N1c2ccc(S(=O)(=O)NCCC(=O)N(C)C3CCCCC3)cc2CC1C (centres undefined) |  | 14.1 µM (active) |
| CCOc1cccc(/C=N/N2C(=O)CSC2=S)c1O |  | 20 µM (active) |
| Cc1nnc(SCC(=O)NCc2ccccc2Cl)c2nn(-c3ccccc3)c(C)c12 | -5.86% (inactive) |  |
| Fc1ccc(-c2ccc(CNCc3ccccn3)o2)cc1Cl |  | 63.1 µM (active) |
| COc1cc(NS(=O)(=O)c2ccc3c(c2)OCC(C(=O)N2CCCC2)O3)cc(OC)c1 (centres undefined) | -25.3% (inactive) |  |
| C=CCn1c(SCc2cccc(F)c2)nc2cc(C(=O)N3CCC(C(N)=O)CC3)ccc2c1=O | -23.8% (inactive) |  |
| Cc1cccc(NC(=O)C2CCCN2S(=O)(=O)c2cccc3nsnc23)c1C (centres undefined) | -6.4% (inactive) |  |
| O=S(=O)(c1ccc2nc(NCc3ccccc3Cl)ccc2c1)N1CCCCC1 | -26% (inactive) |  |
| CCOC(=O)c1nnn2c3ccccc3c(=O)n(C)c12 | -7.58% (inactive) |  |
| COc1ccccc1C(=O)N/C(=C/c1ccc2c(c1)OCO2)C(=O)Nc1cccc(C(=O)O)c1 | -8.7% (inactive) |  |
| O=C(CSc1nc2c(c(=O)[nH]1)CN(Cc1ccc(F)cc1)CC2)Nc1ccccc1Cl | -12.3% (inactive) |  |
| CC(=O)O[C@H]1c2ccccc2-c2ccccc2[C@@H]1OC(C)=O | 11% (inactive) |  |
| COCCCn1c(SCC(=O)NC2CCCC2)nnc1-c1ccccc1 | -8.42% (inactive) |  |
| COC(=O)c1cccc(NC(=O)c2cccc(N3C(=O)CCC3=O)c2)c1 | 2.58% (inactive) |  |
| CC(N=Cc1nc(-c2ccccc2)oc1O)c1ccccc1 (centres undefined) |  | 79.4 µM (active) |
| S=c1[nH]nc(-c2cccs2)n1/N=C/c1cccs1 |  | 10 µM (active) |
| O=S(=O)(NC1CCCCC1)c1ccc(F)c2ccccc12 | 3.31% (inactive) |  |
| Cc1ccccc1Nc1nn2c(=O)c3ccc(C(=O)NCCc4ccc(Cl)cc4)cc3nc2s1 | -9.31% (inactive) |  |
| COC(=O)c1cc(NC(=O)CN2CCN(C(C)=O)CC2)cc(C(=O)OC)c1 | -0.37% [at 57.1 µM] (inactive) |  |
| CCC(C)c1ccc2oc(-c3ccc(NC(=O)c4cc5ccccc5o4)cc3)nc2c1 (centres undefined) | -14.5% (inactive) |  |
| CCOC(=O)C1(CCOc2ccccc2)CCN(Cc2cc(OC)cc(OC)c2)CC1 | -11.6% (inactive) |  |
| CCc1c(Nc2ccccc2C)nc(N)[nH]c1=O | -16.6% (inactive) |  |
| O=C1C(F)N([S+](=O)([O-])c2ccc3c(c2)OCCO3)CCN1[S+](=O)([O-])c1c(F)cccc1F (centres undefined) | -12.3% (inactive) |  |

| SMILES | activity change, negative = inhibition | Potency |
| --- | --- | --- |
| COc1cccc(Cn2c(SCc3ccc(C(=O)N4CCC(C)CC4)cc3)nc3ccncc32)c1 |  | 5.62 µM (active) |
| Cc1oc(-c2ccccc2Cl)[n+]([O-])c1C | -11.7% (inactive) |  |
| C=CCn1c(=S)sc2c(=O)[nH]c(C)nc21 | -6.04% (inactive) |  |
| COc1ccc(N(C)C(=O)C2CCN(S(=O)(=O)c3cc(Br)cc4c3N(C(C)=O)CC4)CC2)cc1 | -15% (inactive) |  |
| Cc1ccc(Cn2c(=O)n(-c3ccc(C)cc3)c(=O)c3c2c2cc(C)ccc2n3C)cc1 | -17.2% (inactive) |  |
| Cc1ccc(S(=O)(=O)N2CCN(C)CC2)cc1 | -7.48% (inactive) |  |
| COc1ccc(C2=Nn3c(nnc3-c3ccccc3O)SC2)cc1 | -17.9% (inactive) |  |
| COc1ccccc1CNC(=O)C(Cc1ccccc1)NS(=O)(=O)c1ccc2c(c1)oc(=O)n2C (centres undefined) | -15.5% (inactive) |  |
| COc1ccc(CN2CCN(C(=O)CCC(=O)Nc3nnc(C(C)C)s3)CC2)cc1F | -11.5% (inactive) |  |
| COc1ccc(OC)c(NC(=O)C2CCN(S(=O)(=O)c3ccc(C)cc3)CC2)c1 | -13.8% (inactive) |  |
| COc1ccc(Br)cc1CNC(=O)c1cc(=O)[nH]c2ccc(S(=O)(=O)N3CCCC3)cc12 | -9.79% (inactive) |  |
| O=C(CSc1nc(=O)[nH]c2c1CCCC2)Nc1cc(C(F)(F)F)ccc1Cl | -7.14% (inactive) |  |
| O=C(CC(c1cccs1)N1Cc2ccccc2C1=O)Nc1ccc(F)c(F)c1 (centres undefined) | -6.41% (inactive) |  |
| O=c1[nH]c2ccccc2n2c(-c3ccccc3)nnc12 |  | 7.94 µM (active) and 5.62 µM (active) |
| Cc1ccccc1NC(=O)Cn1c(=O)n(CCCCC(=O)NCc2ccccc2Cl)c(=O)c2ccccc21 | -7.85% (inactive) |  |
| COc1ccc(C2=NC3(CCCCC3)N(CC(=O)Nc3ccc(C(C)C)cc3)C2=O)cc1 | -11.7% (inactive) |  |
| COC(=O)/C=C\C(=O)Nc1cccc([N+](=O)[O-])c1 |  | 17.8 µM (active) |
| Cc1ccc(CCNC(=O)c2ccc(CNS(=O)(=O)c3ccc(C)cc3)cc2)cc1 | -9.48% (inactive) |  |
| CCOc1ccccc1C(=O)NC1(C(F)(F)F)NC(=O)N(CCc2ccc(OC)c(OC)c2)C1=O (centres undefined) | -25.4% (inactive) |  |
| CCN(CC)CCNc1ncnc2c1cnn2-c1cc(Cl)ccc1C | -26.6% (inactive) |  |
| Cc1ccccc1Nc1nc(N)nc(CSc2nnc3ccccn23)n1 | -1.03% (inactive) |  |
| Cc1cc(C(=O)COC(=O)C2CC2)c(C)n1-c1ccc(F)cc1 | -25.6% (inactive) |  |
| CCCn1c(NCc2ccccc2F)nc2ccccc21 | 4.36% (inactive) |  |
| Cc1c(NS(=O)(=O)c2ccc(Cl)cc2)c(=O)n(-c2ccccc2)n1C | 9% (inactive) |  |
| Cc1sc2ncn(CC(=O)N3CCN(c4ccc(F)cc4)CC3)c(=O)c2c1S(=O)(=O)N1CCN(c2ncccn2)CC1 | -19.1% (inactive) |  |

| SMILES | activity change, negative = inhibition | Potency |
| --- | --- | --- |
| Nc1ccccc1SC(C[N+](=O)[O-])c1ccccc1 (centres undefined) |  | 6.31 µM (active) |
| Cc1ccc2[nH]cc(CCNC(=O)C3CCCCC3)c2c1 | -6.31% (inactive) |  |
| O=C(NCc1ccccc1)c1cccc(NC(=O)N2CCSc3ncccc32)c1 | 5.17% (inactive) |  |
| Cc1nc2c(c(C)nn2-c2ccccc2)c(C)c1CCC(=O)NCCc1ccc(Cl)cc1 | -8.72% (inactive) |  |
| Cc1oc(-c2ccccc2F)nc1CN1CCC(C(=O)NCCc2ccc(Cl)cc2)CC1 | -14.5% (inactive) |  |
| COc1ccc(NC(=O)c2sc3nc[nH]c(=O)c3c2C)cc1 | -27.1% (inactive) |  |
| Cc1ccc(-n2cnc3cc(C(=O)NCCC4=CCCCC4)ccc32)cc1Cl | -26.9% (inactive) |  |
| Cn1c(-c2sc3cc(C(F)(F)F)cnc3c2-c2ccccc2)n[nH]c1=S | -31.9% (inactive) |  |
| CCOC(=O)c1c(C)[nH]c(C)c1S(=O)(=O)NCC(=O)NCc1cccc(C)c1 | -9.42% (inactive) |  |
| COc1ccccc1Nc1c2c(nc3ccc(NC(=O)/C=C/c4cc(OC)c(OC)c(OC)c4)cc13)CCCC2 |  | 15.8 µM (active) |
| COc1cccc(OCCn2c(-c3ccc(Br)cc3)nc3ccccc3c2=O)c1 | 18.7% (inactive) |  |
| Cc1ccccc1CSc1nc(-c2ccccc2)nc2c1Cc1c(CO)cnc(C)c1O2 | 4.4% (inactive) |  |
| Cc1cc(OCC(=O)NCC2(N(C)C)CCCCC2)cc(C)c1Cl | -11.6% (inactive) |  |
| Cc1ccc(-c2cn3c(n2)sc2cc(C(=O)NCc4cccs4)ccc23)c(C)c1 | 68.4% (inactive) |  |
| CSc1ncccc1C(=O)Nc1ccc(C)cn1 | -6.9% (inactive) |  |
| Cc1cc(C)c(NC(=O)CSc2nc3nccnc3c(=O)n2CCc2c[nH]c3ccccc23)c(C)c1 | -1.32% (inactive) |  |
| Cc1nc(-c2ccccc2)sc1C(=O)/C=C/N(C)C |  | 44.7 µM (active) |
| Cn1c(Nc2ccccc2)cc(=O)n(C)c1=O | -13.4% (inactive) |  |
| CCc1ccccc1NC(=O)c1ccc(F)c(S(=O)(=O)NC2CCCCCC2)c1 | -4.28% (inactive) |  |
| COc1ccc(NS(=O)(=O)c2cc(NC(=O)/C=C/c3cc(OC)c(OC)c(OC)c3)ccc2N2CCCCC2)cc1 | -34.4% (inactive) |  |
| CSc1ccc(CCNC(=O)c2cnn(-c3ccccc3)c2-n2cccc2)cc1 | -15.8% (inactive) |  |
| CCN(c1ccccc1)S(=O)(=O)c1cc(C(=O)NCc2ccccn2)ccc1C | -17.2% (inactive) |  |
| Cc1cccc(CC(=O)Nc2cccc(-c3cn4cccnc4n3)c2)c1 | -21.6% (inactive) |  |
| COc1c(O)cc2oc(-c3ccc(O)c(O)c3)cc(=O)c2c1O |  | 31.6 µM (active) |
| COc1ccc(C(=O)NCCCN2CCOCC2)cc1Br | -4.92% (inactive) |  |

| SMILES | activity change, negative = inhibition | Potency |
| --- | --- | --- |
| CCc1cccc(NC(=O)Cn2nc(CC)n3c(cc4cc(C)ccc43)c2=O)c1 | 0% (inactive) |  |
| Cc1cccc(C)c1NC(=O)CCCSc1nnc(-c2ccco2)n1-c1ccccc1 | -27.9% (inactive) |  |
| COc1cc(C(=O)N(Cc2ccc(N(C)C)cc2)C2CCS(=O)(=O)C2)cc(OC)c1OC (centres undefined) | -6.11% [at 11.4 µM] (inactive) |  |
| COc1ccc(-c2cc(=O)oc3cc(OCC(=O)N[C@@H](Cc4c[nH]c5ccccc45)C(=O)O)ccc23)cc1 | -31.3% (inactive) |  |
| COc1ccccc1-c1ccnc2[nH]n(-c3ccccc3)c(=O)c12 | -30.2% (inactive) |  |
| CCN(CC)CCNC(=O)c1cc2c(=O)oc3ccc(C)cc3c2s1 | 5.72% (inactive) |  |
| Cc1ccc(NC(=O)CNCc2ccccn2)cc1S(=O)(=O)N(C)C |  | 56.2 µM (active) |
| Cc1c(NC(=S)Nc2ccccc2)c(=O)n(-c2ccccc2)n1C | 6.69% (inactive) |  |
| COc1ccccc1N1CCN(/N=C/c2ccc(O)cc2O)CC1 | -20.3% (inactive) |  |
| Cc1ccc2nc(NC(=O)c3nc(SCc4ccccc4F)ncc3Cl)sc2c1 | -12.3% (inactive) |  |
| CC1CCCCN1S(=O)(=O)c1ccc(C(=O)Nc2nnc(-c3cccs3)o2)cc1 (centres undefined) | -1.53% [at 11.4 µM] (inactive) |  |
| COc1ccc(Cc2nnc(NC(=O)Cc3cccs3)s2)cc1 |  | 28.2 µM (active) |
| O=c1cc(CO)oc(CN2CCC(Cc3ccccc3)CC2)c1O | -4.12% (inactive) |  |
| O=C(CN1CCCCCC1)Nc1ccc(Br)cc1[N+](=O)[O-] |  | 44.7 µM (active) |
| Cc1cc(=O)n(C)c(=O)n1CCCNc1ccccc1 |  | 7.94 µM (active) |
| Cc1cc(C)n2nc(SCC(=O)NC(=O)NCc3ccco3)nc2n1 |  | 20 µM (active) |
| Cc1cc(C)cc(NC(=O)c2cnc3sc(N4CCCC4)nn3c2=O)c1 | -29.7% (inactive) |  |
| Cc1ccc(N2CC(NC(=O)Cc3cccs3)CC2=O)cc1 (centres undefined) | -0.325% (inactive) |  |
| COc1ccc(C)cc1NC(=O)CCc1c(C)nn(-c2ccc(N3CCOCC3)nn2)c1C | -25% (inactive) |  |
| O=C(/C=C/c1ccccc1)Nc1cc(-c2nc3cc(Cl)ccc3o2)ccc1Cl | 1.49% (inactive) |  |
| Cc1cccc(C(=O)Nc2ccc(-c3nc4ccccc4s3)c(C)c2)c1 | -17% (inactive) |  |
| Cc1cccc(N2CCN(c3ccc(C(=O)O)cc3NC(=O)c3ccccc3F)CC2C)c1 (centres undefined) |  | 56.2 µM (active) |
| Cc1ccc2c(c1)C1CN(C)CCC1N2C(=S)Nc1ccc(OC(F)F)cc1 (centres undefined) | -26.8% (inactive) |  |
| Cc1cccc(C)c1NC(=O)CNC(=O)C1CCCC1 | -12.8% (inactive) |  |
